# HNF4A DNA FP = change in binding of human HNF4 alpha to DNA. HNF4a-FITC DNA binding, fluorescence polarization, 1 h. 0.3% of 360,000 active. P41235. activity change, % at 10 µM; in the data active = activity change above about 30%, passing the limit was not always enough
# Rpn11 inh = inhibitors of human proteasome Rpn11; inhibition, % at 20 µM; human 26S proteasome, Ub4-pepOG fluorescence polarization; 20S core pre-blocked with epoxomicin; AID 588493; O00487; 0.59% of 360,000 active;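 active = inhibition at 20 µM, scaled to each plate's controls, above about 33%, limit read from the data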
# CTSL1 counter = counter-screen for PFM18AAP inhibitors: inhibitors of F. hepatica cathepsin L1. 0.49% of 300,000 active. AID 1906. inhibition, % at 5.96 µM. recombinant F. hepatica cathepsin L1, Z-Leu-Arg-MCA fluorescence;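 active = inhibition above the mean of all tested compounds plus 3 SD, set per screening campaign, cut at about 17% in these data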;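 also: 0% = plate median of test compound wells and 100% = 1 µM Z-Phe-Ala-diazomethylketone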
# NRP1-CendR mod = alters CendR peptide binding to human NRP-1. 0.85% of 360,000 active. FAM-RPARPAR peptide binding to NRP-1, fluorescence polarization. inhibition, % at 25 µM. O14786. AID 602438;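 active = inhibition or corrected inhibition above about 18%, plus a signal ratio from 0.5 to 1.5, limit read from the data, passing the limit was not always enough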
# PHOSPHO1 inh = blocks human PHOSPHO1 phosphatase activity | AID 1565 | recombinant PHOSPHO1, absorbance phosphatase assay | Q8TCT1 | 1.1% of 290,000 active | inhibition, % at 13.3 µM; in the data active = inhibition above about 60%
# TPT1 inhibitor = inhibitors of Candida albicans tRNA 2'-phosphotransferase TPT1; recombinant caTPT1, FP RNA substrate dephosphorylation; inhibition, % at 5 µM; 0.81% of 300,000 active; AID 1962;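 active = inhibition above the mean of all tested compounds plus 3 SD, set per screening campaign, cut at about 24% in these data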;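 also: plate controls were DMSO alone for no effect and ferristatin control at 100 nM for full effect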
# caTPT1 confirm = TPT1 (C. albicans) inhibition, confirmation | inhibition, % at 5 µM | 74% of 2,400 active | shares compounds with TPT1 inhibitor | recombinant caTPT1, fluorescence polarization, RNase T1 coupled;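 active = inhibition above the primary screen limit, the mean inhibition of all tested compounds plus 3 SD, cut at about 25% in these data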
# RNase T1 counter = blocks Aspergillus oryzae RNase T1, a TPT1 counter-screen; 83% of 2,400 active; inhibition, % at 5 µM; AID 2153; shares compounds with TPT1 inhibitor; RNase T1 cleavage, fluorescence polarization, 1536-well;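 active = inhibition above the solvent-only control well mean plus 3 SD, limit set per screening run, cut at about 23% in these data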;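 also: plate controls were DMSO wells with enzyme for no effect and wells without RNase T1 for full effect; inhibitors block cleavage so intact labeled substrate keeps polarization high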
# Rpn11 inh conf = confirmation of human proteasome Rpn11 inhibitors; inhibition, % at 20 µM; 29% of 1,900 active; purified human 26S proteasome, Ub4-pepOG fluorescence polarization; proteasome pretreated with epoxomicin; shares compounds with Rpn11 inh
# MMP-2 counter = blocks human MMP-2, flagging nonselective RPN11 hits. shares compounds with Rpn11 inh. recombinant MMP-2, FRET peptide cleavage fluorescence. inhibition, % at 20 µM. 4% of 1,900 active. AID 602330;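 also: human MMP-2 activated beforehand with APMA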
# Target sequence (P08253 whole entry, looked up): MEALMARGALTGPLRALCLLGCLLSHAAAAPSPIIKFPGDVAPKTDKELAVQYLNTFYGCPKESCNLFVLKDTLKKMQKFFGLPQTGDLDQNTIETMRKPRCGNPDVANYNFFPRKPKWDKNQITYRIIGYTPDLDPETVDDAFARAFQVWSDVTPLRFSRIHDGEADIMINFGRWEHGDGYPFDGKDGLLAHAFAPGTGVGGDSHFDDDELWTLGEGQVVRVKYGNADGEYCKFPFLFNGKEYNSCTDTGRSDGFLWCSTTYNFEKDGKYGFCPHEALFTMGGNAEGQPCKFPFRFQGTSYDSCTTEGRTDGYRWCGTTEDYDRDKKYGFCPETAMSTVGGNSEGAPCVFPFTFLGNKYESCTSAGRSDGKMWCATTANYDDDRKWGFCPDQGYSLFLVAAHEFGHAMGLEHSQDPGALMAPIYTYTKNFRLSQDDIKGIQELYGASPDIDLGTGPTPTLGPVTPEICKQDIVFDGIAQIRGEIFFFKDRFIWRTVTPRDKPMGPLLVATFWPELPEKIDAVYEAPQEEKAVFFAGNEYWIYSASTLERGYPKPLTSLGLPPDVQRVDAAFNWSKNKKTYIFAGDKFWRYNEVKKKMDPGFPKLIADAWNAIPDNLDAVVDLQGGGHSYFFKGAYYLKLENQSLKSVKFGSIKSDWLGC
# Thrombin inh = counter-screen for RPN11 inhibitors: inhibition of bovine thrombin | shares compounds with Rpn11 inh | bovine thrombin cleavage of Ub4-pepOG, fluorescence polarization | inhibition, % at 20 µM | 13% of 1,900 active | AID 602333;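 active = mean inhibition at least 40% at 20 µM, or signal 3 deviations below plate average, so some actives read negative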;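 also: plate controls were thrombin with DMSO for no effect and buffer wells lacking thrombin for full effect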
# * = called active by the depositor; nt = no result given; + = active, no number; ! = not active in a repeat. Only some compounds are listed: those with a hit (about 3.3% of all), similar ones and a draw of the others. Rule as the data show it, unless noted: active = inhibition above about 40%; inactive = the rest.
SMILES,HNF4A DNA FP,Rpn11 inh,CTSL1 counter,NRP1-CendR mod,PHOSPHO1 inh,TPT1 inhibitor,caTPT1 confirm,RNase T1 counter,Rpn11 inh conf,MMP-2 counter,Thrombin inh
Cc1ccc(-c2nc3ccccc3o2)cc1NC(=S)NC(=O)c1cc2ccccc2o1,18,47*,-2,-15,-2,0,nt,nt,-3,-14,11
CCOC(=O)CSc1nc2ccccc2n1C(=O)OCC,22,46*,1,-52,16,39*,37*,47*,51*,-18,32
CC(=O)c1ccc(OCc2nnn(CC(=O)NS(=O)(=O)c3ccc(C)cc3)c2-c2ccccc2)cc1,0,1,nt,-18,nt,nt,nt,nt,nt,nt,nt
COc1ccc(C)cc1Nc1nc(-c2c[nH]c3ccccc23)cs1,20,42*,5,-48,-15,31*,26*,36*,8,28,1
S=C1COC(c2ccccc2)N1c1ccccc1 (centres undefined),-2,1,3,3,-6,-7,nt,nt,nt,nt,nt
O=[N+]([O-])c1c(Nc2ccccc2O)cc(Cl)c2nonc12,1,8,nt,11,15,nt,nt,nt,nt,nt,nt
CCC1=NN2C(=N)/C(=C\c3ccc(SCc4ccco4)o3)C(=O)N=C2S1,22,80*,2,-196,83*,48*,29*,43*,20,10,14
CC1(OC(=O)C2CCCC2)C(=O)C=C2C=C(c3ccsc3)N(CCCCO)C=C2C1=O (centres undefined),-3,-10,9,12,13,-2,nt,nt,nt,nt,nt
COC(=O)c1cccc(NC(=S)NCc2ccco2)c1,0,2,1,-10,26,-1,nt,nt,nt,nt,nt
COCCN1C(=O)COc2ccccc2C1C(=O)Nc1ccc2c(c1)OCCO2 (centres undefined),-2,nt,nt,2,nt,nt,nt,nt,nt,nt,nt
Cc1c([C@@H]2C[C@H]3CN(Cc4cccc(Cl)c4)C(=O)[C@]34CCCN24)cnn1C,21,45*,-2,-55,45,32*,34*,48*,38,-33,5
CCN1CCc2c(sc(NC(=O)c3ccc(S(=O)(=O)N(CC)c4ccccc4)cc3)c2C(N)=O)C1,29,58*,-4,-53,56,97*,103*,107*,76*,-246,11
CN1CCN(c2ccc(C(=O)c3cn(-c4ccc(F)c(Cl)c4)nn3)cc2)CC1,7,2,0,-2,11,3,nt,nt,nt,nt,nt
CCOC(=O)CSc1nc2ccccc2c(=O)n1CCN1CCOCC1,0,2,-3,-1,6,1,nt,nt,nt,nt,nt
Cc1c(N=C2Nc3cccc4cccc2c34)c(=O)n(-c2ccccc2)n1C,43*!,nt,2,142,17,88*,109*,114*,-10,-38,+
CCOc1cc(/C=C/C(=O)c2ccc(OC)c(CN3CCOCC3)c2)cc(Br)c1O,5,68*,6,-134,19,55*,81*,86*,72*,2,80*
COc1ccc(C(=O)Nc2ccc3c(c2)C(=O)c2ccccc2C3=O)cc1OC,-13,nt,5,14,-2,2,nt,nt,nt,nt,nt
Cc1cc(C(=O)N2CC=C(c3ccccc3)CC2)c2ccccc2n1,-1,-4,4,0,nt,1,nt,nt,nt,nt,nt
Cc1cc(C)n2cc(CSc3nnc(SCc4cn5c(C)cc(C)nc5n4)s3)nc2n1,nt,nt,nt,nt,19,nt,nt,nt,nt,nt,nt
CC(CC(=O)Nc1ccc2c(c1)c(=O)n(C)n2Cc1ccc(Cl)cc1)C(F)(F)F (centres undefined),6,10,nt,-18,nt,nt,nt,nt,nt,nt,nt
O=C(N/N=C/c1ccco1)c1ccc(NC(=O)c2ccc(Cl)cc2)cc1,-7,43*,-1,-6,24,-2,nt,nt,-5,-1,-5
N#Cc1cc2c(nc1SCC(=O)Nc1sc3c(c1C#N)CCC3)CCCC2,3,22,-3,5,-8,5,nt,nt,nt,nt,nt
CN(C)c1ccc(/C=C/c2nc3ccccc3s2)cc1,36*,49*,-3,-78,38,111*,113*,114*,32,-5,24
O=C(CN(Cc1ccccc1Cl)C(=O)CNS(=O)(=O)c1ccc(F)cc1)NCC1CCCO1 (centres undefined),-5,-14,0,-8,42,-1,nt,nt,nt,nt,nt
CC(=Nc1ccc(C)cc1C)c1sc2ccccc2c1O,21,38*,-2,-38,-44,55*,79*,94*,25,10,2
SMILES,HNF4A DNA FP,Rpn11 inh,CTSL1 counter,NRP1-CendR mod,PHOSPHO1 inh,TPT1 inhibitor,caTPT1 confirm,RNase T1 counter,Rpn11 inh conf,MMP-2 counter,Thrombin inh
CCOC(=O)C1CCN(S(=O)(=O)c2c(C)n(C)c(=O)n(C)c2=O)CC1,1,-10,-4,5,33,-3,nt,nt,nt,nt,nt
Cc1ccc(N(C(=O)c2csnn2)C(C(=O)NC2CCCCC2)c2cccnc2)cc1C (centres undefined),0,3,1,3,22,-2,nt,nt,nt,nt,nt
Cc1cc(NC(=O)c2cc(-c3cccc(Cl)c3)on2)no1,-1,2,-3,-6,8,-2,nt,nt,nt,nt,nt
O=C(C1CCCCC1)N(Cc1nc2sc3c(c2c(=O)[nH]1)CCCC3)Cc1cccs1,2,-1,1,8,15,2,nt,nt,nt,nt,nt
Cc1ccc(C(=O)CSc2cc(C)[nH]c(=O)n2)cc1,17,60*,-4,-70,41,28*,39*,47*,49*,16,24
Cc1ccccc1C(=O)N1CCC(C(N)=O)CC1,-2,35*,-2,15,3,-2,nt,nt,2,-31,5
O=C(N/N=C/c1cccnc1)c1cc2ccccc2o1,1,-2,3,-6,5,-2,nt,nt,nt,nt,nt
CC(=O)c1cccc(-c2ccc3c(=O)[nH]c(Nc4ccccc4)cc3c2)c1,12,85*,85*,-85,nt,30*,59*,71*,39,-17,-8
Cc1ccc(-n2nnnc2SCc2nc3sc(C)c(C)c3c(=O)[nH]2)cc1,30,nt,-1,-76,-15,20,nt,nt,nt,nt,nt
COc1cc(/C=C(\C#N)C(=O)Nc2ccc3c(c2)OCCO3)ccc1O,7,56*,8,-91,-6,57*,71*,77*,2,17,37
Cc1sc2nc(CSc3nc4ccccc4c(=O)n3CCCN3CCOCC3)[nH]c(=O)c2c1C,34*,50*,2,-102,6,57*,67*,77*,89*,-33,38

# High-throughput results as filed in PubChem BioAssay.
